{"source": "PubChem BioAssay AID588413", "about": "(Sanford-Burnham Center for Chemical Genomics, 2011)", "note": "Screen size: about 340,000 compounds; about 2,500 (0.74%) were called active.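 How the source made its calls: active means inhibition above about 55% (limit read from the data); inactive means the rest.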 The sample as a whole holds a higher share of actives than the screen did.", "data": [{"assay": "blockers of Gli reporter signaling – luciferase luminescence, Sufu-KO-LIGHT cells, uHTS, primary screen (AID 588413);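 further: 0% = DMSO-treated cells and 100% = wells with medium but no cells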", "settings": "Sufu-KO-LIGHT fibroblasts, at 5 µM, stronger effect = higher value", "values": [{"smiles": "C/C(N)=C(\\C#N)C(=O)NCCc1ccccn1", "inhibition": "-1.25% (inactive)"}, {"smiles": "Fc1ccc(CNc2nc3ccccc3n3nnnc23)cc1", "inhibition": "-6.79% (inactive)"}, {"smiles": "CCN(CC(=O)Nc1c(F)cccc1F)C(=O)c1ccc(Sc2nncn2C)c([N+](=O)[O-])c1", "inhibition": "31.3% (inactive)"}, {"smiles": "COc1ccc(-n2nnc3c(=O)n(CC(=O)OCc4ccccc4)cnc32)cc1", "inhibition": "1.46% (inactive)"}, {"smiles": "Cc1ccc(OCCNC(=O)CN2C(=O)NC3(CCCC3)C2=O)cc1", "inhibition": "-5.27% (inactive)"}, {"smiles": "CC(C)(C)OC(=O)N(Cc1ccccc1)Cc1ccc(OCc2cccc(NC(=O)c3ccccc3)c2)cc1", "inhibition": "1.99% (inactive)"}, {"smiles": "Cc1cc(NC(=O)CN2CCCC(C)C2)n(-c2nc3ccccc3s2)n1", "note": "(centres undefined)", "inhibition": "20% (inactive)"}, {"smiles": "N#Cc1c(-c2cccs2)nc(SCC(=O)c2ccc(Br)cc2)[nH]c1=O", "inhibition": "4.3% (inactive)"}, {"smiles": "O=C(CCc1ccccc1)Nc1ccnn1C1CCN(Cc2ccc(OCCO)cc2)CC1", "inhibition": "11.7% (inactive)"}, {"smiles": "Cc1ccc(CN(Cc2cccnc2)C(=S)Nc2cc(Cl)ccc2C)cc1", "inhibition": "12.8% (inactive)"}, {"smiles": "CC(C)Nc1nnc(SCC(=O)/C=C2\\N(C)c3ccccc3C2(C)C)s1", "inhibition": "2.92% (inactive)"}, {"smiles": "CCOc1ccc2nc(N(CCCN(C)C)C(=O)c3ccc(C(=O)c4ccccc4)cc3)sc2c1", "inhibition": "65.2% (active)"}, {"smiles": "COc1ccc(C(=O)NC2CC(C)(C)Cc3c2cnn3-c2ccccc2C)o1", "note": "(centres undefined)", "inhibition": "3.2% (inactive)"}, {"smiles": "Cc1ccc(N2C(=O)C3C4C=CC(CC4)C3C2=O)cc1Cl", "note": "(centres undefined)", "inhibition": "6.68% (inactive)"}, {"smiles": "CCOc1ccccc1NC(=S)C(=C([O-])c1ccc2c(c1)OCCO2)[n+]1ccc(CC)cc1", "inhibition": "-43.8% (inactive)"}, {"smiles": "O=C(O)CCCn1c(=O)c2cccn2c2ccc(F)cc21", "inhibition": "4.96% (inactive)"}, {"smiles": "O=C(NCCCNC(=O)NC1CCCCC1)NC1CCCCC1", "inhibition": "0.18% (inactive)"}, {"smiles": "COc1cccc(CC(=NO)c2cccc(OC)c2)c1", "inhibition": "-2.96% (inactive)"}, {"smiles": "CC(C)c1ccc(Cc2nnc(NCCCO)[nH]c2=O)cc1", "inhibition": "-3.48% (inactive)"}, {"smiles": "Cc1ccc(S(=O)(=O)c2cc3c(=O)n4cccc(C)c4nc3n(CCc3ccccc3)c2=N)cc1C", "inhibition": "1.35% (inactive)"}, {"smiles": "O=C(CNc1ccc(F)cc1F)NC(=O)NCc1ccco1", "inhibition": "-1.84% (inactive)"}, {"smiles": "COc1ccc(F)cc1C(=O)C1CCCN(C(=O)CCc2ccccn2)C1", "note": "(centres undefined)", "inhibition": "12.7% (inactive)"}, {"smiles": "CCNc1nc(SCCOc2ccccc2)nc(N(C)C)n1", "inhibition": "17.6% (inactive)"}, {"smiles": "O=C1C=C(c2cc(C(F)(F)F)cc(C(F)(F)F)c2)C[C@@H](c2ccc3c(c2)OCO3)C1", "inhibition": "6.64% (inactive)"}, {"smiles": "COc1ccccc1NC(=O)CCSc1nnc(-c2ccc(O)cc2)o1", "inhibition": "-0.57% (inactive)"}, {"smiles": "O=C1CCCCN1CCCC(=O)N1CCCC(Nc2ccc(F)cc2)C1", "note": "(centres undefined)", "inhibition": "45.4% (inactive)"}, {"smiles": "O=C(CN(CC1CCCO1)C(=O)CNS(=O)(=O)c1ccc(F)cc1)NCc1ccco1", "note": "(centres undefined)", "inhibition": "0.03% (inactive)"}, {"smiles": "O=C(COC(=O)c1ccc(O)cc1O)c1ccc2c(c1)OCCO2", "inhibition": "-30.6% (inactive)"}, {"smiles": "CCC1CCCCN1C(=S)NC(=O)c1ccco1", "note": "(centres undefined)", "inhibition": "3.37% (inactive)"}, {"smiles": "COc1ccc(S(=O)(=O)NC(C)c2ccccc2)cc1C(=O)N1CCCCC1", "note": "(centres undefined)", "inhibition": "12.8% (inactive)"}, {"smiles": "CCCCNc1nc2c(c(=O)n(C)c(=O)n2C)n1Cc1cccc(OC)c1", "inhibition": "73.1% (active)"}, {"smiles": "O=C(COc1cccc(Cl)c1)NCc1ccccc1", "inhibition": "5.34% (inactive)"}, {"smiles": "Nc1nc(SCC(=O)Nc2ccc(Cl)c([N+](=O)[O-])c2)n[nH]1", "inhibition": "-5.39% (inactive)"}, {"smiles": "CNS(=O)(=O)c1ccc(NC(=O)C2CC(=O)N(c3ccc(Cl)cc3)C2)cc1", "note": "(centres undefined)", "inhibition": "-4% (inactive)"}, {"smiles": "CCCCCCCCCCOC(=O)Cn1c(COc2cccc(OC)c2)[n+](C)c2ccccc21", "inhibition": "79.7% (active)"}, {"smiles": "Cc1ccc(C)c(OCC(=O)NNC(=O)C2CCC2)c1", "inhibition": "3% (inactive)"}, {"smiles": "O=c1c2ccccc2ncn1/N=C/c1ccccc1", "inhibition": "20.9% (inactive)"}, {"smiles": "C=CCOC(=O)C1=C[C@H](c2ccc(Br)cc2)C[C@H](OCCCCO)O1", "inhibition": "-1% (inactive)"}, {"smiles": "CCN(CC)C(CNC(=O)CSc1nnnn1-c1cccc(F)c1)c1ccco1", "note": "(centres undefined)", "inhibition": "10% (inactive)"}, {"smiles": "Cc1onc(C(=O)NCc2ccc(F)cc2)c1[N+](=O)[O-]", "inhibition": "3.05% (inactive)"}, {"smiles": "COc1ccccc1N1CCN(Cc2cc(OC)c3c(c2)OCO3)CC1", "inhibition": "60.1% (active)"}, {"smiles": "CCOC(=O)CNC(=O)CSc1nnc(-c2cccc(OC)c2)n1CC", "inhibition": "7.3% (inactive)"}, {"smiles": "Cc1ccc(-n2ncc3c(=O)n(-c4ccc(C)c(C)c4)c(-c4ccco4)nc32)cc1", "inhibition": "4.8% (inactive)"}, {"smiles": "COc1cccc(/C=N/NC(=O)c2[nH]nc3c2CCc2ccccc2-3)c1O", "inhibition": "81.1% (active)"}, {"smiles": "Cc1ccc(S(=O)(=O)N2C[C@@H]3CCCC[C@@H]3[C@@H](C)[C@H]2c2cn(Cc3ccccc3)c3ccc(F)cc23)cc1", "inhibition": "72.8% (active)"}, {"smiles": "c1ccc(C(c2ccccc2)N2CCN(Cc3nnnn3C3CCCCC3)CC2)cc1", "inhibition": "-7.75% (inactive)"}, {"smiles": "CCOc1cccc(C(=O)Nc2cnn(Cc3ccccc3)c2)c1", "inhibition": "-43.8% (inactive)"}, {"smiles": "CCCCNC(=O)C1CCC(CNS(=O)(=O)c2ccc(NC(C)=O)cc2)CC1", "note": "(centres undefined)", "inhibition": "-6.13% (inactive)"}, {"smiles": "COc1cccc(NC(=O)Cn2cnc3sc(C)c(S(=O)(=O)N4CCN(C)CC4)c3c2=O)c1", "inhibition": "-2.51% (inactive)"}, {"smiles": "Cc1ccc(CN(CC(=O)NC2CCCCC2)C(=O)c2csnn2)cc1", "inhibition": "-19.5% (inactive)"}, {"smiles": "COCCCNC(=O)Cn1cc(C(=O)C2CC2)c2ccccc21", "inhibition": "5.8% (inactive)"}, {"smiles": "CC(=O)OCCC(C)C", "inhibition": "57.4% (active)"}, {"smiles": "NS(=O)(=O)c1ccc(CCNC(=O)CCCn2c(SCC(=O)N3CCCC3)nc3ccsc3c2=O)cc1", "inhibition": "79.4% (active)"}, {"smiles": "CCC(Cc1ccccc1)NC(=O)C1CCCCC1", "note": "(centres undefined)", "inhibition": "63.1% (active)"}, {"smiles": "CCOC(=O)c1c(C)[nH]c2c1-c1ccccc1C(=O)C2=O", "inhibition": "95.8% (active)"}, {"smiles": "COc1ccc(CNc2c(CO)cnc3c2cnn3C)cc1", "inhibition": "25.4% (inactive)"}, {"smiles": "CC(=O)c1cc2c(cc1NC(=O)CN1CCCCCC1)OCO2", "inhibition": "-2.2% (inactive)"}, {"smiles": "CC(=O)c1c(O)cc2n(c1=O)-c1ccc(Cl)cc1C2(C)C", "inhibition": "-0.02% (inactive)"}, {"smiles": "Oc1ccc(/C=N/Nc2ccc(C(F)(F)F)cn2)cc1O", "inhibition": "75.1% (active)"}]}]}
